Measured values reported in PubChem BioAssay (NCI).
The panel holds about 83,000 compounds, 20% with a hit somewhere; the sample as a whole holds those more often.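 Method: cells in 96-well plates; compound added at one concentration; 48 h incubation; percent growth measured; values under 10 scored active.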 The source made the active and inactive calls.

Columns and labels:
Test in all cases: NCI-60 one-dose screen, 48 h (100 = growth as untreated, 0 = no growth, -100 = all killed)
Conditions in all cases: 10 µM unless noted
T-47D breast = tested on: T-47D breast
BT-549 breast = tested on: BT-549 breast
MDA-MB-435 melanoma = tested on: MDA-MB-435 melanoma
SW-620 colon = tested on: SW-620 colon
MCF7 breast = tested on: MCF7 breast
HCT-116 colon = tested on: HCT-116 colon
HCC-2998 colon = tested on: HCC-2998 colon
KM12 colon = tested on: KM12 colon

Measured: growth

COc1cc(C(=O)Nc2ccc(N(C)C)cc2)cc(OC)c1OC
inactive: T-47D breast 91.1% | BT-549 breast 96.7% | SW-620 colon 85.9% | MCF7 breast 77.8% | HCT-116 colon 89% | HCC-2998 colon 92.1% | KM12 colon 81%
active: MDA-MB-435 melanoma 1.26%

CC(=O)/C(=C\c1c(-c2ccccc2)[nH]c2ccccc12)S(=O)(=O)c1ccccc1
active: MDA-MB-435 melanoma 5.41% | HCT-116 colon 9.03% | HCC-2998 colon 4.79%
inactive: T-47D breast 13% | BT-549 breast 16.9% | SW-620 colon 12.1% | MCF7 breast 10.1%

CCCC[N+](C)(N)CCCC
inactive: T-47D breast 87.9% | BT-549 breast 90.9% | MDA-MB-435 melanoma 102% | SW-620 colon 101% | MCF7 breast 97.7% | HCT-116 colon 97.7% | HCC-2998 colon 111% | KM12 colon 105%

COc1ccc(OC)c(Cn2cc3c(c2)-c2oncc2CC3)c1
inactive: T-47D breast 36.1% | BT-549 breast 33.3% | SW-620 colon 22.4% | HCT-116 colon 16.8% | HCC-2998 colon 66.6% | KM12 colon 28.9%
active: MDA-MB-435 melanoma -40.1% | MCF7 breast 8.44%

O=C1/C(=C\c2cn(-c3nc(N4CCOCC4)nc(N4CCOCC4)n3)c3ccccc23)c2ccccc2N1c1c(Cl)cccc1Cl
inactive: T-47D breast 45.5% | BT-549 breast 39.1% | MDA-MB-435 melanoma 83.5% | SW-620 colon 84.5% | MCF7 breast 50.6% | HCT-116 colon 71.6% | HCC-2998 colon 75.5%

O=C(O)CC1Cc2ccccc2C1C(=O)O (stereo unspecified)
inactive: T-47D breast 101% | BT-549 breast 89.7% | MDA-MB-435 melanoma 108% | SW-620 colon 98.4% | MCF7 breast 105% | HCT-116 colon 93.5% | HCC-2998 colon 104%

CCCCCCNC(=O)Oc1ccc(/C(=C(/C)Cc2ccc(OC)cc2)c2ccc(OCCN(C)C)cc2)cc1
inactive: T-47D breast 25.8% | BT-549 breast 88.1% | MDA-MB-435 melanoma 67.8% | SW-620 colon 35.4% | MCF7 breast 20.4% | HCT-116 colon 26.7% | HCC-2998 colon 52.4% | KM12 colon 56.3%

CCOC1=C(Cl)C(=O)C(OCC)=C(Cl)C1=O
inactive: T-47D breast 93.5% | BT-549 breast 114% | MDA-MB-435 melanoma 100% | SW-620 colon 110% | MCF7 breast 99.5% | HCT-116 colon 113% | HCC-2998 colon 91.2% | KM12 colon 98.3%

CCCCCCCCCCCCCCCCNC(=S)N/N=C/c1ccc(O)cc1O
inactive: T-47D breast 89.6% | BT-549 breast 83.5% | MDA-MB-435 melanoma 75.2% | SW-620 colon 66.7% | MCF7 breast 79.1% | HCT-116 colon 51.8% | HCC-2998 colon 86.9% | KM12 colon 71.8%

CCC(CCCN1C(=O)c2ccccc2C1=O)Nc1cc(OC)cc2cccnc12 (stereo unspecified)
inactive: T-47D breast 66.3% | BT-549 breast 92.9% | MDA-MB-435 melanoma 105% | SW-620 colon 95% | MCF7 breast 20.8% | HCT-116 colon 105% | HCC-2998 colon 147% | KM12 colon 110%

CC1Cc2cc(F)ccc2-n2cccc21 (stereo unspecified)
inactive: T-47D breast 102% | BT-549 breast 111% | MDA-MB-435 melanoma 96.9% | SW-620 colon 96.1% | MCF7 breast 107% | HCT-116 colon 114% | HCC-2998 colon 106% | KM12 colon 110%

COc1nc(OC)nc(-c2cc(C(=O)c3ccc(Br)cc3)n3cc(C)cc(C)c23)n1
inactive: T-47D breast 37.9% | BT-549 breast 42.7% | MDA-MB-435 melanoma 94.9% | SW-620 colon 89.7% | MCF7 breast 70.5% | HCT-116 colon 36.5% | HCC-2998 colon 86.2% | KM12 colon 94.2%

CCCOC(=O)c1c(C)n(C)c2scc[n+]12
inactive: T-47D breast 92.8% | BT-549 breast 80.5% | MDA-MB-435 melanoma 90.9% | SW-620 colon 77.8% | MCF7 breast 96.7% | HCT-116 colon 70.3% | HCC-2998 colon 184% | KM12 colon 74%

CCOC(=O)c1c(C)oc2ncnc(Nc3ccc(NC(=O)Nc4cccc(Cl)c4)cc3)c12
active: T-47D breast 1.99%
inactive: BT-549 breast 61.6% | MDA-MB-435 melanoma 65.8% | SW-620 colon 88.7% | MCF7 breast 43.3% | HCT-116 colon 50.8% | HCC-2998 colon 105% | KM12 colon 61%

C=CCC(CCC(CC=C)C(=O)OCC)C(=O)OCC (stereo unspecified)
inactive: T-47D breast 105% | BT-549 breast 96.3% | MDA-MB-435 melanoma 104% | SW-620 colon 103% | MCF7 breast 89.6% | HCT-116 colon 100% | HCC-2998 colon 113% | KM12 colon 99.8%

CCC1(CC)C(OC)NC(Br)=C(C#N)C1(C#N)C(N)=O (stereo unspecified)
inactive: T-47D breast 113% | BT-549 breast 104% | MDA-MB-435 melanoma 107% | SW-620 colon 101% | MCF7 breast 110% | HCT-116 colon 110% | HCC-2998 colon 121% | KM12 colon 103%

O=C(/C=C/c1ccc(Cl)cc1)c1ccc(Cl)cc1
inactive: T-47D breast 114% | BT-549 breast 101% | MDA-MB-435 melanoma 80.3% | SW-620 colon 88.8% | MCF7 breast 16.9% | HCT-116 colon 69.8% | HCC-2998 colon 92.7% | KM12 colon 83.3%

CC(C)(C)C(=O)CCCCCCCC/C=C/CCCC(O)c1ccco1 (stereo unspecified)
inactive: T-47D breast 104% | BT-549 breast 105% | MDA-MB-435 melanoma 113% | SW-620 colon 113% | MCF7 breast 105% | HCT-116 colon 109% | HCC-2998 colon 88.6% | KM12 colon 113%

COc1ccc(C(O)(c2ccccc2)C(C(=O)O)c2ccccc2)cc1 (stereo unspecified)
inactive: T-47D breast 86% | BT-549 breast 94.7% | MDA-MB-435 melanoma 117% | SW-620 colon 107% | MCF7 breast 114% | HCT-116 colon 97.2% | HCC-2998 colon 102% | KM12 colon 93.9%

COc1cc(/C=C/C(=O)/C=C(/C=C/c2ccc(OC(C)=O)c(OC)c2)OB(F)F)ccc1OC(C)=O
active: HCT-116 colon 6.64%
inactive: T-47D breast 41.9% | BT-549 breast 37.3% | MDA-MB-435 melanoma 41% | SW-620 colon 17.5% | MCF7 breast 21.5% | HCC-2998 colon 100% | KM12 colon 73.8%

S=C(N/N=C/c1cc(Cl)cc(Cl)c1)NC12CC3CC(CC(C3)C1)C2
inactive: BT-549 breast 98% | MDA-MB-435 melanoma 78.4% | SW-620 colon 73.8% | MCF7 breast 82.5% | HCT-116 colon 69.4% | HCC-2998 colon 115% | KM12 colon 105%
active: T-47D breast -8.35%

CCC(C)CC(N)O (stereo unspecified)
inactive: T-47D breast 137% | BT-549 breast 108% | MDA-MB-435 melanoma 104% | SW-620 colon 108% | MCF7 breast 101% | HCT-116 colon 111% | HCC-2998 colon 112% | KM12 colon 102%

O=C(N/N=C/c1cc(Cl)ccc1O)C(=O)N/N=C/c1cc(Cl)ccc1O
inactive: T-47D breast 73.5% | BT-549 breast 86.9% | MDA-MB-435 melanoma 67.8% | SW-620 colon 61.3% | MCF7 breast 61.3% | HCT-116 colon 60.2% | HCC-2998 colon 59.5% | KM12 colon 59.1%

COC(=O)[C@H](Cc1cn(C)cn1)NC(=O)[C@H](Cc1c[nH]c2ccccc12)NC(=O)Nc1cc(C(F)(F)F)cc(C(F)(F)F)c1
active: T-47D breast -72.2% [100 µM] | BT-549 breast -88.6% [100 µM] | MDA-MB-435 melanoma -88.5% [100 µM] | SW-620 colon -38.1% [100 µM] | MCF7 breast -58.6% [100 µM] | HCT-116 colon -89.1% [100 µM] | HCC-2998 colon -96.8% [100 µM] | KM12 colon -86.6% [100 µM]

C[C@@H](c1ccc2c(c1)[nH]c1ccc(Cl)cc12)c1nc2ccc(Cl)cc2[nH]1
inactive: T-47D breast 19.1% | BT-549 breast 68.2% | MDA-MB-435 melanoma 106% | SW-620 colon 98.7% | MCF7 breast 13.8% | HCT-116 colon 79.7% | HCC-2998 colon 92% | KM12 colon 81.9%

CCOC(=O)C1CCCN1C(=O)C1(NC(C)=O)CCCC1 (stereo unspecified)
inactive: T-47D breast 100% | BT-549 breast 95.5% | MDA-MB-435 melanoma 103% | SW-620 colon 99.6% | MCF7 breast 99.3% | HCT-116 colon 96.4% | HCC-2998 colon 108% | KM12 colon 91.2%

CCCCCCCCCCCC(=O)OC(C)C(=O)Nc1ccccc1 (stereo unspecified)
inactive: T-47D breast 87.9% | BT-549 breast 82% | MDA-MB-435 melanoma 106% | SW-620 colon 95.1% | MCF7 breast 91.7% | HCT-116 colon 96.5% | HCC-2998 colon 103% | KM12 colon 102%

OCCN1CCCN(CCCN2c3ccccc3Sc3ccc(C(F)(F)F)cc32)CC1
active: MDA-MB-435 melanoma -29.2% | HCC-2998 colon -42.4%
inactive: T-47D breast 60.7% | BT-549 breast 72.3% | SW-620 colon 67.7% | MCF7 breast 39.2% | HCT-116 colon 29.2% | KM12 colon 54.7%

O=C(CBr)OCc1ccc([N+](=O)[O-])o1
inactive: T-47D breast 95.2% | BT-549 breast 118% | MDA-MB-435 melanoma 107% | SW-620 colon 83.2% | MCF7 breast 98.4% | HCT-116 colon 106% | HCC-2998 colon 95.2% | KM12 colon 105%

O=C(/C=C1\C(=O)N(Cc2ccc([N+](=O)[O-])cc2)c2ccccc21)c1ccc(OCCN2CCCCC2)cc1
active: T-47D breast -62.8% | BT-549 breast -80% | SW-620 colon -78.7% | MCF7 breast -47.5% | HCT-116 colon -91.2% | KM12 colon 3.66%
inactive: MDA-MB-435 melanoma 22.5% | HCC-2998 colon 42.1%

Nc1ccc(S(=O)(=O)c2ccc(NO)cc2)cc1
inactive: T-47D breast 96.9% | BT-549 breast 80% | MDA-MB-435 melanoma 97.3% | SW-620 colon 104% | MCF7 breast 95.1% | HCT-116 colon 98.9% | HCC-2998 colon 92.6% | KM12 colon 116%

CC(C)CSc1nc(-c2ccc(F)cc2)c(C#N)c(N2CCCCC2)n1
inactive: T-47D breast 91.2% | BT-549 breast 88.9% | MDA-MB-435 melanoma 98.6% | SW-620 colon 97.8% | MCF7 breast 83% | HCT-116 colon 89.5% | HCC-2998 colon 104% | KM12 colon 86.1%

N=C(N)N=Nc1ccc(NN=C(N)N)c2ccccc12
inactive: T-47D breast 86.3% | BT-549 breast 81.1% | MDA-MB-435 melanoma 115% | SW-620 colon 103% | MCF7 breast 97.4% | HCT-116 colon 88.8% | HCC-2998 colon 106% | KM12 colon 109%
